Measurements taken from PubChem BioAssay (EPA / NIEHS).
Results filed as inconclusive are left out. Active and inactive are the calls of the source. Rule for the calls, unless noted: active = hit-call score of the fitted dose curve at least 0.9, where 1 is the maximum; inactive = score below 0.9.

Tests used:
[1] = ACEA_ER_80hr: ACEA Biosciences xCELLigence Real-Time Cell Analysis on Estrogen Receptor Agonism for Proliferation (AID 2282667; active = hit-call score of the fitted dose curve at least 0.9, where 1 is the maximum); details: T47D proliferation, impedance (xCELLigence), 80 h
In short: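 Impedance readout (RT-CES) of T47D proliferation at 80 h post-dose; gain of signal vs DMSO baseline. Compounds: 8 conc, 1:4 serial, top 100 uM final, ≤0.5% DMSO; biological duplicate.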

[2] = ATG_CRE_CIS: Attagene CIS-FACTORIAL HepG2 Assay for human cAMP Responsive Element (CRE) binding protein 3 (AID 2282926); details: HepG2 CRE cis-reporter, Attagene multiplexed mRNA; actives raise or lower the signal
In short: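 Readout: fluorescently labelled reporter transcripts resolved by capillary electrophoresis after RT-PCR, taken 24 h post-dosing in transfected HepG2. Endogenous transcription factor activity drives each cis-element reporter; gain or loss of signal fitted relative to DMSO control.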

[3] = molecular target: CCAAT/enhancer-binding protein beta (Homo sapiens) (UniProt P17676); test: ATG_C_EBP_CIS: Attagene CIS-FACTORIAL HepG2 Assay for human CCAAT/Enhancer Binding Protein (C/EBP) beta (AID 2282927); details: HepG2 Attagene cis-factorial transcription factor reporter; actives raise or lower the signal
Chain of CCAAT/enhancer-binding protein beta (Homo sapiens) (P17676 whole entry, looked up): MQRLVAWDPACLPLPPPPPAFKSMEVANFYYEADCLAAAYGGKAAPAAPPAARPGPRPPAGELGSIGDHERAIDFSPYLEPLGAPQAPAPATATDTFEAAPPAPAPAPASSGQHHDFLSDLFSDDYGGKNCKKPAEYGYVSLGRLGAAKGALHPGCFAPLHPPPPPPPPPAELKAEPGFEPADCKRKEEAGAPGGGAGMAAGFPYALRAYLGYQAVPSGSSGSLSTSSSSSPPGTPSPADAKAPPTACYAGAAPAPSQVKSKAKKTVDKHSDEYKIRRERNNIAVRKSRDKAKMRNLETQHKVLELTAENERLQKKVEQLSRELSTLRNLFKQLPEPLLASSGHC
In short: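 HepG2, transient MRTU transfection, 24 h treatment. RT-PCR plus CE fluorescence; DMSO negative control, bidirectional fit.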

[4] = ATG_CMV_CIS: Attagene CIS-FACTORIAL HepG2 Assay for human CMV (Internal Marker) (AID 2282928); details: HepG2 CMV promoter reporter, transcription factor profiling; actives raise or lower the signal;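 note: endpoint acts as a background internal control marker rather than a target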
In short: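 24 h chemical treatment, HepG2 with transient multi-reporter transfection; RNA → oligo(dT) RT → PCR → 6-FAM extension → HpaI digest → CE fluorescence. Bidirectional fit, DMSO negative control.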

[5] = ATG_DR4_LXR_CIS: Attagene CIS-FACTORIAL HepG2 Assay for human Liver X Receptor (LXR), DR4 submotif (AID 2282929); details: HepG2 Attagene DR4 cis-reporter, mRNA transcription; actives raise or lower the signal
In short: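 After transient transfection with multiplexed cis-promoter reporter units, HepG2 cells received test chemicals for 24 h. Reporter mRNA induction, detected by fluorescence after RT-PCR and capillary electrophoresis, was scored relative to DMSO.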

[6] = ATG_AP_1_CIS: Attagene CIS-FACTORIAL HepG2 Assay for human Activator Protein 1 (AP-1) (AID 2282931); details: HepG2 Attagene cis-factorial AP-1 reporter mRNA; actives raise or lower the signal
In short: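 After 24 h incubation with test chemical, RNA from transfected HepG2 cells was reverse-transcribed, amplified, fluorescently labelled and digested before capillary electrophoresis. Reporters were driven by cis-regulatory promoters; activity fitted bidirectionally versus DMSO.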

[7] = ATG_AP_2_CIS: Attagene CIS-FACTORIAL HepG2 Assay for human Activator Protein 2 (AP-2) (AID 2282932); details: HepG2 AP-2 cis-reporter, Attagene transcription factor profiling; actives raise or lower the signal
In short: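 Liver-derived HepG2 line, cis-reporter system measuring endogenous factors; 24 h dosing; reporter mRNA detected by fluorescent RT-PCR and capillary electrophoresis.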

[8] = ATG_BRE_CIS: Attagene CIS-FACTORIAL HepG2 Assay for human Bone Morphogenetic Protein (BMP) Response Element (BRE) (AID 2282933); details: HepG2 BMP response element reporter, Attagene transcription factor profiling; actives raise or lower the signal
In short: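 A HepG2 multiplex reporter system measured inducible reporter mRNA 24 h post-dosing. Detection: RT-PCR, 6-FAM primer extension, HpaI digestion, capillary electrophoresis. Activity fitted bidirectionally relative to DMSO.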

[9] = molecular target: Retinoic acid receptor alpha (Homo sapiens) (UniProt P10276); test: ATG_DR5_RAR_CIS: Attagene CIS-FACTORIAL HepG2 Assay for human Retinoic Acid Receptor Alpha (RARE), DR5 submotif (AID 2282934); details: HepG2 Attagene cis-factorial RARE DR5 reporter, mRNA; actives raise or lower the signal;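 for AC50: reporter responds to endogenous RAR alpha beta and gamma in HepG2 not RARA alone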
Chain of Retinoic acid receptor alpha (Homo sapiens) (P10276 whole entry, looked up): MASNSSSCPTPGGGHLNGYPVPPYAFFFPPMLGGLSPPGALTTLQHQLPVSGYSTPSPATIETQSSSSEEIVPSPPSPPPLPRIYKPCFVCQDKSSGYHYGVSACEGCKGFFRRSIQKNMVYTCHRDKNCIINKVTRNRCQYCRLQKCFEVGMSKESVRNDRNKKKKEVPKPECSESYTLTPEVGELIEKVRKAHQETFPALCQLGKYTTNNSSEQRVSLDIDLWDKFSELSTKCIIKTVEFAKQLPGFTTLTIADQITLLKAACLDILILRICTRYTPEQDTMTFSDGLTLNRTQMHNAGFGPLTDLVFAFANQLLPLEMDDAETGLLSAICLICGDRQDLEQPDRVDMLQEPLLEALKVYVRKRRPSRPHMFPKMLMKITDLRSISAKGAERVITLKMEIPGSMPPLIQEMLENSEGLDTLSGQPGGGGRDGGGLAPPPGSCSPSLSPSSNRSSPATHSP
In short: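 After 24 h of chemical exposure, transiently transfected HepG2 cells were lysed for total RNA; the DR5-regulated reporter transcript was quantified via RT-PCR and capillary electrophoresis, with activity fitted bidirectionally against DMSO.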

[10] = molecular target: Transcription factor E2F1 (Homo sapiens) (UniProt Q01094); test: ATG_E2F_CIS: Attagene CIS-FACTORIAL HepG2 Assay for human E2F Transcription Factor 1 (AID 2282935); details: HepG2 Attagene cis-reporter, E2F reporter RNA transcripts; actives raise or lower the signal
Chain of Transcription factor E2F1 (Homo sapiens) (Q01094 whole entry, looked up): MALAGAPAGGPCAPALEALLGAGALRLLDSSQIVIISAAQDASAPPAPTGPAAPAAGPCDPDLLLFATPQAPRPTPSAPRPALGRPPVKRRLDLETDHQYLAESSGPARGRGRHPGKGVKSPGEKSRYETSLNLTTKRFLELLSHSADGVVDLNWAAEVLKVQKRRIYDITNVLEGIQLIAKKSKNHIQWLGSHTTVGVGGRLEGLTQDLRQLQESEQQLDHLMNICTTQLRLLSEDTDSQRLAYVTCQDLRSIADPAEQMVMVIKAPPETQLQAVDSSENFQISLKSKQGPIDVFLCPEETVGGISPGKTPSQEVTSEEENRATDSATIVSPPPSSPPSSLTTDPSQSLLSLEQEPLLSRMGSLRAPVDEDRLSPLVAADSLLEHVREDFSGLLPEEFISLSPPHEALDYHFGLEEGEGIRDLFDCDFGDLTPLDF
In short: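 Liver-derived HepG2 cells expressing transfected promoter-driven reporter units received test chemical for 24 hours. Signal gains or losses were fitted bidirectionally against DMSO.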

[11] = ATG_E_Box_CIS: Attagene CIS-FACTORIAL HepG2 Assay for human Enhancer Box (E-box) (AID 2282936); details: HepG2 E-box cis-reporter transcription, actives raise or lower the signal
In short: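 In this cell-based setup, HepG2 cells bearing transfected promoter-driven reporter units were exposed to chemicals for 24 h; reporter transcripts were amplified, 6-FAM-labelled, cut with HpaI and sized by capillary electrophoresis.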

[12] = ATG_M_61_CIS: Attagene CIS-FACTORIAL HepG2 Assay for M61 Transcription Factor (Internal Marker) (AID 2282937); details: HepG2 Attagene CIS-FACTORIAL M61 internal marker reporter; actives raise or lower the signal
In short: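 Using transiently transfected HepG2 liver cells, reporter transcript levels were assessed 24 h post-dosing by RT-PCR and capillary electrophoresis. Changes in either direction were fitted relative to DMSO controls.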

[13] = ATG_EGR_CIS: Attagene CIS-FACTORIAL HepG2 Assay for human Early Growth Response 1 (EGR1) (AID 2282938); details: HepG2 Attagene CIS-FACTORIAL EGR reporter mRNA; actives raise or lower the signal
In short: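 Fluorescent capillary-electrophoresis signal of reporter cDNA fragments serves as read-out. HepG2 cells bear transiently transfected cis-promoter reporter units and are exposed 24 h; gain- or loss-of-signal is fitted against DMSO.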

[14] = ATG_M_19_CIS: Attagene CIS-FACTORIAL HepG2 Assay for M19 Transcription Factor (Internal Marker) (AID 2282939); details: HepG2 Attagene CIS-FACTORIAL M19 internal marker reporter; actives raise or lower the signal
In short: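 Chemical-treated HepG2 (24 h) with MRTU constructs; reporter transcripts detected by fluorescent RT-PCR fragment analysis on capillary electrophoresis. Internal background marker, DMSO as baseline.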

[15] = ATG_ERE_CIS: Attagene CIS-FACTORIAL HepG2 Assay for Estrogen Response Element (ERE) (AID 2282940); details: HepG2 ERE cis-reporter, Attagene RNA transcript; actives raise or lower the signal
In short: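 Human liver cells (HepG2) bearing transiently transfected, promoter-regulated reporter units were exposed 24 h. Reporter mRNA induction was detected by capillary electrophoresis of labelled RT-PCR products and fitted bidirectionally to DMSO.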

[16] = ATG_Ets_CIS: Attagene CIS-FACTORIAL HepG2 Assay for human Erythroblast Transformation Specific (ETS) (AID 2282941); details: HepG2 ETS cis-reporter transcription, actives raise or lower the signal
In short: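 Cis-regulated reporter mRNA induction in HepG2 (transient transfection), 24 h exposure, RT-PCR plus capillary electrophoresis detection; DMSO serves as negative control and baseline.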

[17] = molecular target: Hepatocyte nuclear factor 3-beta (Homo sapiens) (UniProt Q9Y261); test: ATG_FoxA2_CIS: Attagene CIS-FACTORIAL HepG2 Assay for human Forkhead box A2 (FOXA2) (AID 2282942); details: HepG2 cis-reporter transcription factor activity, 24 h; actives raise or lower the signal
Chain of Hepatocyte nuclear factor 3-beta (Homo sapiens) (Q9Y261 whole entry, looked up, the tested form may be a part): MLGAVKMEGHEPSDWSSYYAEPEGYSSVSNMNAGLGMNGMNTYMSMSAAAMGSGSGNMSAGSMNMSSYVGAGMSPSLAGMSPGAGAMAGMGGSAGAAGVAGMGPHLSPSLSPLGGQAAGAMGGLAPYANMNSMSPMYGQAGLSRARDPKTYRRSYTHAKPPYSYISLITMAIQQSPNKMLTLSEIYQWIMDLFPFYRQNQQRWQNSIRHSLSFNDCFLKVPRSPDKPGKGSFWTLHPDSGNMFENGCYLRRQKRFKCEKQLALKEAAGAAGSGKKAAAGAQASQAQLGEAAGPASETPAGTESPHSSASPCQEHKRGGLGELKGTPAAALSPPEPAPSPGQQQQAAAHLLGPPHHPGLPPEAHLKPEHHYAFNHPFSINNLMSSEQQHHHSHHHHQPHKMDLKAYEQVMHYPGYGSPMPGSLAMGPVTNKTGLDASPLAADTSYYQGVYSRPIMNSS
In short: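 Fluorescence signal of reporter cDNA fragments, separated by capillary electrophoresis, reflects endogenous transcription factor activity in transfected HepG2 after 24 h. Both increases and decreases fitted against DMSO.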

[18] = ATG_FoxO_CIS: Attagene CIS-FACTORIAL HepG2 Assay for human Forkhead box O (FoxO) (AID 2282943); details: HepG2 Attagene cis-reporter, FoxO element, mRNA; actives raise or lower the signal
In short: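 Transfected HepG2 reporter cells exposed to test chemical for 24 h; reporter RNA measured by reverse transcription, PCR and fluorescent capillary electrophoresis; curves fitted for increases and decreases against DMSO.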

[19] = ATG_GATA_CIS: Attagene CIS-FACTORIAL HepG2 Assay for human GATA Binding Protein (AID 2282944); details: HepG2 GATA cis-element reporter, Attagene multiplex mRNA; actives raise or lower the signal
In short: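 Transfected cis-reporter HepG2 cells were treated with chemicals for 24 hours. Total RNA was then converted to cDNA, amplified with reporter-specific primers and analysed by fluorescent capillary electrophoresis, using DMSO-treated wells as baseline.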

[20] = molecular target: Aryl hydrocarbon receptor (Homo sapiens) (UniProt P35869); test: ATG_Ahr_CIS: Attagene CIS-FACTORIAL HepG2 Assay for human Aryl Hydrocarbon Receptor (Ahr) (AID 2282930); details: HepG2 AhR cis-factorial reporter transcription; actives raise or lower the signal
Chain of Aryl hydrocarbon receptor (Homo sapiens) (P35869 whole entry, looked up): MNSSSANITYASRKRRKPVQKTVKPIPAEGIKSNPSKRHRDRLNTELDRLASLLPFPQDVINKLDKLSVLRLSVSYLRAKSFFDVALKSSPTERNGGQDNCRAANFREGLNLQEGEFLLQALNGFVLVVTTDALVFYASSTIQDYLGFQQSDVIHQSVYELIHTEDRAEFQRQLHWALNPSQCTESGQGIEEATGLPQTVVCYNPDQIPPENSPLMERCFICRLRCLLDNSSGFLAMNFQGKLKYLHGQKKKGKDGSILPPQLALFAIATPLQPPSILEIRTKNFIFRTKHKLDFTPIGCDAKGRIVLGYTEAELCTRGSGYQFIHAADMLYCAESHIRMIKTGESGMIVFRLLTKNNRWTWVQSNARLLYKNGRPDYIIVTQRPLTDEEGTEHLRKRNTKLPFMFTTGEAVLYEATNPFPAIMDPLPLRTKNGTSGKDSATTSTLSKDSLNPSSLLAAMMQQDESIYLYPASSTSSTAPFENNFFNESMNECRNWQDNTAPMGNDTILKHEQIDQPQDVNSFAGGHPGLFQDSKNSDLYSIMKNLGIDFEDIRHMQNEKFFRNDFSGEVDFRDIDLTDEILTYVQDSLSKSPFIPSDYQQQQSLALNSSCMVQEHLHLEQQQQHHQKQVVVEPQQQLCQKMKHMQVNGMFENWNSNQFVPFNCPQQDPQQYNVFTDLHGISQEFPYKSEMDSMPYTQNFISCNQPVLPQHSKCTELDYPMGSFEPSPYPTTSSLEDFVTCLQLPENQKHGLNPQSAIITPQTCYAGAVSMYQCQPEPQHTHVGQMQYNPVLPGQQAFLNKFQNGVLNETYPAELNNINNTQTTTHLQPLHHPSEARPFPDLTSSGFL
In short: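 Endogenous factor activity is tracked through cis-promoter reporter units transfected into HepG2 cells. Transcript levels at 24 h are read by fluorescent RT-PCR and capillary electrophoresis, with activity in either direction scored relative to DMSO.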

Measured: AC50

C=C(C)C(=O)OCCOC(=O)C(=C)C
not listed: [20]
inactive: all other assays above

CCCC1CCCC(=O)O1 (configuration not stated)
active: [15] 21.3 µM
not listed: [8] | [20]
inactive: all other assays above

C=Cc1ccc(OC(C)=O)cc1
active: [4] 13.1 µM | [15] 35.9 µM
not listed: [10] | [11] | [13] | [17] | [20]
inactive: all other assays above

C=CC(=O)NC(C)(C)C
active: [4] 48.7 µM | [9] 27.2 µM
not listed: [5] | [17]
inactive: all other assays above

C[N+](C)(C)CCCNS(=O)(=O)C(F)(F)C(F)(F)C(F)(F)C(F)(F)C(F)(F)C(F)(F)C(F)(F)C(F)(F)F
not listed: [4]
inactive: all other assays above

CCCCCCCCCC[N+](C)(CCCCCCCCCC)CCC[Si](OC)(OC)OC
active: [2] 17.5 µM | [3] 18.2 µM | [9] 16.9 µM | [11] 17.8 µM | [13] 7.33 µM | [14] 17.8 µM | [17] 17.7 µM | [19] 14.1 µM
not listed: [4] | [7] | [8] | [20]
inactive: all other assays above

C=CCCCCCCCCO
active: [20] 29.3 µM
not listed: [4] | [9] | [14] | [19]
inactive: all other assays above

C1CNCCN1
not listed: [5] | [8] | [14] | [19]
inactive: all other assays above
